Test: yeast transport mutant growth inhibition pilot in 384-well plates, post-Golgi transport modulator project (AID 636)
Conditions: absorbance 615 nm, about 18 h, stronger effect = higher value

inhibition, inactive:
CC(=O)Nc1ccc(NS(=O)(=O)c2ccc(Cl)c(C(=O)O)c2)cc1 -4.61%
CCN1CCCC1CNCc1ccc(Cl)cc1Cl (stereo not drawn) 0.95%
Cc1sc2ncnc(SCC(=O)N3CCCC3)c2c1C -2.08%
Brc1ccc2[nH]ncc2c1 -2.5%
CCOC(=O)c1cccc(NC(=O)CSc2nc3cccnc3n2C)c1 -5.14%
CCn1c(SCC(=O)N2c3ccccc3CCc3ccccc32)nc2c1c(=O)n(C)c(=O)n2C -1.51%
CCN(C(=O)CN1CCN(c2ccccc2OC)CC1)c1c(N)n(Cc2ccccc2)c(=O)[nH]c1=O -8%
O=C(NCc1ccccn1)c1ccc2nc(-c3ccco3)c(-c3ccco3)nc2c1 -5.66%
COCCNC(=O)c1c(N)n(/N=C/c2cccs2)c2nc3ccccc3nc12 0.66%
CN(C)Cc1c(O)ccc2oc(Cc3ccccc3)cc12 -6.67%
COc1cc(/C=N/n2c(C)nnc2C)cc(OC)c1OC -0.53%
Cn1c(=O)c2c(nc(NCc3ccco3)n2C/C=C/c2ccccc2)n(C)c1=O -1.69%
CCn1c(C(Cc2ccccc2)NC(=O)COC)nc2ccccc21 (stereo not drawn) -6.13%
COc1ccccc1OCc1ccc(C(=O)Nc2ccncc2)o1 -3.07%
COc1ccc(OC)c(-n2nnnc2SCC(=O)NCc2ccc3c(c2)OCO3)c1 -5.87%
O=C(CSc1nnc(-c2cnccn2)n1Cc1ccco1)c1ccc(Cl)cc1 -0.78%
Cc1cc(=O)oc(C)c1C(=O)O -6.1%
COc1cccc(CN=CC2=C(O)CC(C)(C)CC2=O)c1OC -1.69%
O=C(CCNC(=O)Cn1ccc2ccccc2c1=O)NCCN1CCN(c2ccccc2F)CC1 -4.87%
Cn1cccc1Cc1nnc(SCC(N)=O)n1-c1ccc(F)cc1 -1.28%
N#CC1=C(N)N(c2ccccc2)C(c2ccco2)C1(C#N)C#N (stereo not drawn) -6.53%
CCCNC(=O)C1=C(C)C(=O)OC12CCC(C)CC2 (stereo not drawn) 2.27%
CCCS(=O)(=O)C(=C1Nc2ccccc2N1)S(=O)(=O)CCC -5.68%
O=C(CC(CC(=O)c1ccccc1)C(=O)O)c1ccccc1 3.6%
CCS(=O)(=O)N1CCC(C(=O)NC2CCCCC2)CC1 1.84%
COc1ccc(N2C(=O)C3CCCN3C2c2ccc(F)cc2)cc1Cl (stereo not drawn) 0.39%
O=C(Nc1nccs1)c1ccc(Cl)c(S(=O)(=O)N2CCCCC2)c1 -5.81%
CC(=O)N1CCc2cc(S(=O)(=O)CCC(=O)Nc3cccc(F)c3)ccc21 -4.74%
Oc1ccc(N2CCN(C(c3cccnc3)c3nnnn3Cc3ccccc3)CC2)cc1 (stereo not drawn) -4.74%
CCOP(=O)(c1ccc(N(C)C)cc1)C(O)c1c(Cl)cccc1Cl (stereo not drawn) -1.6%
CCCn1c(SCC(=O)NC(C)(C)C)nnc1C(C)C -4.32%
CCCCOC(=O)Cn1c(=N)n(CCN2CCOCC2)c2ccccc21 -7.47%
CCOC(=O)c1c(C)n(C)c2ccc(O)c(S(=O)(=O)c3ccccc3)c12 -6.4%
CCN1CCN(CCNC(=O)c2cn(C(C)c3ccccc3F)nn2)CC1 (stereo not drawn) -2.73%
Cc1ccnc(NS(=O)(=O)c2ccc(NC(=O)Cc3cccs3)cc2)n1 2.84%
c1ccc(CSCc2cn3ccsc3n2)cc1 -0.27%
Cc1nnc(N(C)C(=O)c2cccnc2)s1 0.96%
O=C(NC1CCCCC1)C(c1ccco1)N(Cc1cccnc1)C(=O)C1COc2ccccc2O1 (stereo not drawn) -2.24%
Cc1cc(Cn2ccnc2)c(C)cc1Cn1ccnc1 -3.6%

Test: growth suppression of yeast trafficking mutant, preliminary HTS, modulators of trafficking downstream of Golgi apparatus project, 1536-format plate, OD 615 nm (AID 637; in the data active = inhibition above about 30%)
Conditions: yeast transport mutant growth, absorbance 615 nm, 18 h; stronger effect = higher value

inhibition, inactive:
CC(=O)Nc1ccc(NS(=O)(=O)c2ccc(Cl)c(C(=O)O)c2)cc1 -3.17%
CCN1CCCC1CNCc1ccc(Cl)cc1Cl (stereo not drawn) 6.83%
Cc1sc2ncnc(SCC(=O)N3CCCC3)c2c1C 6.39%
Brc1ccc2[nH]ncc2c1 1.43%
CCOC(=O)c1cccc(NC(=O)CSc2nc3cccnc3n2C)c1 1.8%
CCn1c(SCC(=O)N2c3ccccc3CCc3ccccc32)nc2c1c(=O)n(C)c(=O)n2C -6.98%
CCN(C(=O)CN1CCN(c2ccccc2OC)CC1)c1c(N)n(Cc2ccccc2)c(=O)[nH]c1=O -0.16%
O=C(NCc1ccccn1)c1ccc2nc(-c3ccco3)c(-c3ccco3)nc2c1 2.13%
COCCNC(=O)c1c(N)n(/N=C/c2cccs2)c2nc3ccccc3nc12 3.11%
CN(C)Cc1c(O)ccc2oc(Cc3ccccc3)cc12 -2.42%
COc1cc(/C=N/n2c(C)nnc2C)cc(OC)c1OC 5.74%
Cn1c(=O)c2c(nc(NCc3ccco3)n2C/C=C/c2ccccc2)n(C)c1=O 0.16%
CCn1c(C(Cc2ccccc2)NC(=O)COC)nc2ccccc21 (stereo not drawn) 4%
COc1ccccc1OCc1ccc(C(=O)Nc2ccncc2)o1 6.61%
COc1ccc(OC)c(-n2nnnc2SCC(=O)NCc2ccc3c(c2)OCO3)c1 5.57%
O=C(CSc1nnc(-c2cnccn2)n1Cc1ccco1)c1ccc(Cl)cc1 6.5%
Cc1cc(=O)oc(C)c1C(=O)O 9.34%
COc1cccc(CN=CC2=C(O)CC(C)(C)CC2=O)c1OC -7.54%
O=C(CCNC(=O)Cn1ccc2ccccc2c1=O)NCCN1CCN(c2ccccc2F)CC1 -1.45%
Cn1cccc1Cc1nnc(SCC(N)=O)n1-c1ccc(F)cc1 1.33%
N#CC1=C(N)N(c2ccccc2)C(c2ccco2)C1(C#N)C#N (stereo not drawn) -2.54%
CCCNC(=O)C1=C(C)C(=O)OC12CCC(C)CC2 (stereo not drawn) 3.61%
CCCS(=O)(=O)C(=C1Nc2ccccc2N1)S(=O)(=O)CCC 4.13%
O=C(CC(CC(=O)c1ccccc1)C(=O)O)c1ccccc1 -6.77%
CCS(=O)(=O)N1CCC(C(=O)NC2CCCCC2)CC1 3.28%
COc1ccc(N2C(=O)C3CCCN3C2c2ccc(F)cc2)cc1Cl (stereo not drawn) -6.94%
O=C(Nc1nccs1)c1ccc(Cl)c(S(=O)(=O)N2CCCCC2)c1 3.83%
CC(=O)N1CCc2cc(S(=O)(=O)CCC(=O)Nc3cccc(F)c3)ccc21 -1.5%
Oc1ccc(N2CCN(C(c3cccnc3)c3nnnn3Cc3ccccc3)CC2)cc1 (stereo not drawn) -2%
CCOP(=O)(c1ccc(N(C)C)cc1)C(O)c1c(Cl)cccc1Cl (stereo not drawn) -2.58%
CCCn1c(SCC(=O)NC(C)(C)C)nnc1C(C)C 17.6%
CCCCOC(=O)Cn1c(=N)n(CCN2CCOCC2)c2ccccc21 0.16%
CCOC(=O)c1c(C)n(C)c2ccc(O)c(S(=O)(=O)c3ccccc3)c12 -1.31%
CCN1CCN(CCNC(=O)c2cn(C(C)c3ccccc3F)nn2)CC1 (stereo not drawn) -4.6%
Cc1ccnc(NS(=O)(=O)c2ccc(NC(=O)Cc3cccs3)cc2)n1 -2.79%
c1ccc(CSCc2cn3ccsc3n2)cc1 -3.49%
Cc1nnc(N(C)C(=O)c2cccnc2)s1 3.33%
O=C(NC1CCCCC1)C(c1ccco1)N(Cc1cccnc1)C(=O)C1COc2ccccc2O1 (stereo not drawn) 2.13%
Cc1cc(Cn2ccnc2)c(C)cc1Cn1ccnc1 -0.32%
